# Laboratory results as given in PubChem BioAssay (NCI).
# This is part of a sample that, as a whole, favours compounds with a hit. Of some 83,000 tested, about 20% had one in any assay.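 Single-concentration screen, 48 h exposure, 96-well plates. Endpoint: percent growth. Below 10 = active.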 Values without a mark were called inactive. Calls of active or inactive are those of the source.
# Test system: RPMI-8226 leukemia
# Experiment: NCI-60 one-dose screen, 48 h (100 = growth as untreated, 0 = no growth, -100 = all killed)
# Settings: 10 µM unless noted
# Experimental: Growth inhibition of the RPMI-8226 human tumor cell line is measured as a screen for anti-cancer activity. Cells are grown in 96 well plates and exposed to the test compound for 48 hours. Compounds are tested at a single concentration, which is 10^-5 M for most compounds. The reported endpoint is percent growth (GI% or GIPRCNT), where numbers from 0 - 100% represent growth inhibition, and numbers from -100% - 0 represent cell death. For example, a value of 40 represents 60% growth inhibition. A value of 0 means no net growth occurred over the course of the experiment. A value of -40 indicates 40% of cells at the beginning of the experiment died by the end of the experiment. A value of -100 means all cells are dead at the end of the experiment.
# NCI-60 Human Tumor Cell Lines Screen was performed using the standard one-dose NCI protocol, which is described in more detail at https://dtp.cancer.gov/discovery_development/nci-60/default.htm.
# Compounds with GIPRCNT values below 10 were considered active. Activity score was based on GIPRCNT using the following formula: […]
# Score is 0 for GIPRCNT values of 100 or above, 50 for GIPRCNT values of 0, and 100 for GIPRCNT values of -100.
row,Structure (SMILES),growth
1,O=C(O)c1nn(-c2ccc(Cl)cc2)nc1N1CCCC1,101%
2,C#Cc1cccc(Nc2ncnc3ccc(-c4cnc(Cl)c(NS(C)(=O)=O)c4)cc23)c1,-31.8% (active)
3,Cc1ccccc1NC(=O)c1sc2nc3c(cc2c1N)CCCC3,21.3%
4,CCN(CC)CCOc1ccc(/C(=C(\C)Cc2ccc(OC)cc2)c2ccc(O)cc2)cc1,-33.2% (active)
5,CCN(CC)CCCC(Nc1c2ccc(Cl)cc2nc2ccc(OC)cc12)c1ccncc1 (stereo not given),74.3%
6,Cc1ccc(C2=Nc3c(N)nc(N)nc3NC(c3cccc(Nc4ccnc5cc(C(F)(F)F)ccc45)c3)C2)cc1 (stereo not given),-19.2% (active)
7,N#Cc1c(-c2ccc(F)cc2)cc(-c2cccc(Cl)c2)[nH]c1=O,42.1%
8,CCOC(=O)c1ccc2c(c1)c1c(C)c3cnccc3c(C)c1n2C,-29.7% (active)
9,O=c1[nH]c(CN2CCN(c3ccccc3)CC2)nc2c(Br)cc(Br)cc12,96.6%
10,Cc1c(C(=O)C(SC(=S)N2CCOCC2)SC(=S)N2CCOCC2)nnn1-c1ccc([N+](=O)[O-])cc1,90.1%
11,COc1cc(NC(=O)c2cncnc2Nc2ccc3c(ccn3Cc3cccc(F)c3)c2)cc(OC)c1,63.5%
12,CC(C)=CC(=O)C1C(=O)c2ccccc2C1=O,103%
13,O=C1C(c2c(O)[nH]c3ncccc23)=Nc2ccccc21,75.4%
14,COC12C=C/C(=C(/C(=O)OCc3ccccn3)C(=O)CCCCCCCCC3(OC)C=C/C(=C(/C(=O)OCc4ccccn4)C(=O)CCCCCCCC1)O3)O2,-14.8% (active)
15,COc1cccc2cc(N(C)c3nc(C)nc4c3CCC4)ccc12,29.2%
16,Cc1c(-c2cnc3ccc(Cl)cc3c2C(=O)O)nnn1-c1ccc(Cl)cc1,105%
17,CN(C)CCOc1ccc(/C(=C(/CCCCCCCCCC[P+](c2ccccc2)(c2ccccc2)c2ccccc2)c2ccccc2)c2ccccc2)cc1,-48.3% (active)
18,CN(C)C(=O)OCc1ccc2c(Cl)cc(Cl)c(O)c2n1,34.7%
19,CCOC(=O)/C(=C\c1ccccc1Cl)P(=O)(OCC)OCC,7.93% (active)
20,Cc1ccccc1NC(=O)Cn1cc(CN2CCN(c3ccnc4cc(Cl)ccc34)CC2)nn1,79.7%

row,Structure (SMILES),growth
1,C#Cc1cccc(Nc2nc(Cl)nc3cc(NC(=O)CCl)ccc23)c1,-47.6% (active)
2,CCOC(=O)C1=C(c2ccccc2)N=C2N(c3ccccc3)N=C(C(C)=O)N2C1c1ccc(Br)cc1 (stereo not given),77.8%
3,CCNCCNc1c(C)c(-c2ccc(C(F)(F)F)cc2)c(C#N)c2nc3ccccc3n12,86.4%
4,CC1=NC(=S)NC(c2ccccc2)/C1=C1/CC(c2ccccc2O)NN1 (stereo not given),97.7%
5,C#CCOc1cccc(Nc2ncnc3c(NC(=O)CCl)cccc23)c1,-40.2% (active)
6,Cn1cc(-c2csc(-c3cn(CCO)c4ccc(F)cc34)n2)c2cccnc21,62.6%
7,COC(=O)c1ccc(-n2cc(CCCOS(=O)(=O)c3ccc(F)cc3)nn2)cc1,97.3%
8,CCOC(=O)c1c(C)nc2c(c1N)C(=O)C(=O)N2CCc1ccc(OC)c(OC)c1,42.7%
9,O=C(OCc1ccc2c(Br)cc(Br)c(O)c2n1)N1CCN(C(=O)c2cc3ccccc3[nH]2)CC1,34.3%
10,COc1ccc(-c2csc(NC(=O)CSc3nc(C)cc(=O)[nH]3)n2)cc1,96%
11,COc1nc2ccccc2cc1/C=[N+](\[O-])c1ccccc1,14.2%
12,COC(=O)[C@@H](Cc1c[nH]c2ccccc12)NC[C@@H](O)CN1C(=O)/C(=C\c2cc(OC)c(OC)c(OC)c2)c2ccccc21,6.06% (active)
13,CSc1nn2c(-c3cc4cc(Br)ccc4oc3=O)ccnc2c1C#N,103%
14,O=C(c1ccccc1)[C@@H](c1ccccc1)[C@]1(O)C(=O)Nc2ccccc21,100%
15,Cn1nc(-c2ccc(Cl)cc2)nc2c(=O)n(C)c(=O)nc1-2,-22.7% (active)
16,COc1cccc(C2C3=C(COC3=O)N(CCO)c3cc4c(cc32)OCCO4)c1 (stereo not given),25.4%
17,Cc1ccc2c(n1)C[C@H](C(C)(C)O)CC[C@H]2C,110%
18,Cc1nn(-c2ccccc2)c(Oc2ccccc2)c1/C=N/NC(=O)Cn1c(=O)sc2ccccc21,33.8%
19,N/C(=N\c1nc2ccccc2s1)NC(=O)Nc1ccccc1,7.59% (active)
20,O=C(Nc1ncc(Cc2ccc(Cl)cc2)s1)c1ccc2c(c1)OCCO2,20%
